Assay outcomes (PubChem)
A selection: hits, their analogues and other compounds. The true share with any hit is near 3.3%.
AmpC detergent – inhibitors of E. coli AmpC beta-lactamase with detergent; AmpC hydrolysis of nitrocefin, absorbance 480 nm, 0.01% Triton; P00811; Potency, µM (highest dose often 114 µM), hits mostly inhibitors; AID 485294; 370,000 compounds, 0.041% hits; also: nearly all actives have a fitted effect of over 25% in size
Target sequence (P00811 whole entry, looked up): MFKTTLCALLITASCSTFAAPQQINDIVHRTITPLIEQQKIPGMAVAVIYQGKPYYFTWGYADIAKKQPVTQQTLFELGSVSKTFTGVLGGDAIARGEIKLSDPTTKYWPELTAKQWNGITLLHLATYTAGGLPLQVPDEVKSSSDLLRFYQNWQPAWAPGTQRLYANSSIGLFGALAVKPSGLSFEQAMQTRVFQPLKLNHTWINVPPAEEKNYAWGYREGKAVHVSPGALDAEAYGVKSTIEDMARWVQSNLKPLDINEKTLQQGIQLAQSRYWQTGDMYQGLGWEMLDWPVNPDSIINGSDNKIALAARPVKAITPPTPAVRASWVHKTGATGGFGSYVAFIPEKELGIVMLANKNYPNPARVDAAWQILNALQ
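AmpC (5.3 nM in the dispensed reagent) in 20 mM phosphate pH 7.0 with 0.01% (detergent screen) or 0.0001% Triton X-100 was preincubated with compounds for 15 min at room temperature. Nitrocefin was then added from an 800 uM solution, and hydrolysis was followed at 480 nm.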
Sm TGR inh – blocks Schistosoma mansoni thioredoxin glutathione reductase. Q962Y6. purified TGR, DTNB reduction, TNB absorbance 405 nm. Potency, µM (doses to about 114 µM), actives largely listed as inhibitors. 360,000 compounds, 3% hits. AID 485364; also: nearly all actives have a fitted effect of over 60% in size
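First, TGR (20 nM dispensed) and NADPH were mixed with compound. Second, a 15 min room-temperature incubation followed. Third, further NADPH and then DTNB were added to start the reaction. Finally, TNB absorbance was monitored kinetically.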
AmpC no deterg – AmpC beta-lactamase inhibition without detergent | P00811 | AmpC nitrocefin hydrolysis, absorbance 480 nm, 0.0001% Triton | Potency, µM (doses to about 57.1 µM), actives largely listed as inhibitors | 330,000 compounds, 0.52% hits | AID 485341; also: nearly all actives have a fitted effect of over 20% in size
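20 mM phosphate pH 7.0 + 0.01% (detergent screen) or 0.0001% Triton X-100; 5.3 nM AmpC reagent; cpd preinc 15 min RT; nitrocefin (800 uM stock) to start; A480 q20 s × 4 min; Activity was normalised to no-enzyme and no-compound control wells.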
Each line names hits and unclear results; the compound was inactive in the other large screens. Calls follow the shape of the dose curve; as a rule, active = well fitted curve in the direction sought with a large enough effect; inconclusive = small, poorly fitted or top-dose-only effect, or another doubt; inactive = no such curve, though single readings can be large; an effect the other way counts as inactive or inconclusive.

O=C(Cc1ccccc1)Nc1c(C(=O)Nc2ccccc2F)oc2ccccc12	none (no result: AmpC no deterg)
COc1cccc(C2C(C(=O)Nc3ccccc3)=C(C)Nc3nc(-c4ccccc4)nn32)c1 (stereo not drawn)	none (no result: AmpC no deterg)
C#CCOCCOCCOCCNc1nc(N2CCN(C(=O)[C@H](CCCCN)n3cc([C@@H](N)[C@H](C)CC)nn3)CC2)nc(N2CCN(C(=O)[C@H](CCCCN)n3cc([C@@H](N)CC(N)=O)nn3)CC2)n1	none (no result: AmpC detergent, Sm TGR inh)
O=C(Nc1nc2c(F)cc(F)cc2s1)c1ccc(S(=O)(=O)N2CCc3ccccc32)cc1	none (no result: AmpC no deterg)
Cc1ccc2c(c1)CCCN2C(=O)c1c(C)noc1C	AmpC no deterg inconclusive
CCN1C(=O)c2ccccc2Sc2ccc(NC(=O)Nc3cccc([N+](=O)[O-])c3C)cc21	none (no result: AmpC no deterg)
O=C(O)c1ccc(NC(=S)NC(=O)c2ccc(-c3ccc(Br)cc3)o2)cc1	Sm TGR inh 32µM
O=C(NC1CC1)C(=O)c1c(-c2ccccc2)[nH]c2ccccc12	AmpC detergent inconclusive
CCOC(=O)c1nnc2c(-c3ccc(F)cc3)c(C)nn2c1N	none (no result: AmpC no deterg)
COc1cc(/C=N/NC(=O)c2cc(-c3cccn3C)n[nH]2)cc(OC)c1OC	AmpC detergent inconclusive, Sm TGR inh inconclusive
Cc1cc(=O)n(CCc2ccccc2)c(O)c1C#N	Sm TGR inh inconclusive, AmpC no deterg 2.51µM
CCOc1ccc(C2C(C(=O)c3ccc(C)o3)=C(O)C(=O)N2CCN2CCOCC2)cc1OC (stereo not drawn)	Sm TGR inh 50µM
Oc1c(C(c2ccccc2Cl)N2CCN(Cc3ccccc3)CC2)sc2nc(-c3ccco3)nn12 (stereo not drawn)	none (no result: AmpC no deterg)
O=[N+]([O-])c1ccc(Oc2ccc(OCc3ccccc3)cc2)nc1	none
CCCC[n+]1c(C)sc2ccc(C)cc21	none
O=S(=O)(NCCc1ccccc1)c1cccc(S(=O)(=O)N2CCOCC2)c1	AmpC detergent inconclusive, Sm TGR inh 35µM
Cc1ccccc1-n1c(C)cc(/C=N/Nc2ccc([N+](=O)[O-])cn2)c1C	none
CCCN(CCC)C(=O)CC(c1ccc(F)cc1)c1ccco1 (stereo not drawn)	Sm TGR inh 11µM
COc1ccc(N=Nc2n(C)c3ccccc3[n+]2C)cc1	Sm TGR inh 5µM
O=c1c(=O)n(-c2ccccc2)ccn1Cc1c(F)cccc1Cl	none (no result: AmpC no deterg)
Cn1cc(S(=O)(=O)N2CCOCC2)cc1C(=O)NCCc1ccccc1	Sm TGR inh 89µM
Cc1cc(=O)[nH]c2nnc(SCC(N)=O)n12	none (no result: AmpC no deterg)
CC1=C(C(N)=O)C(c2cccs2)n2ncnc2N1 (stereo not drawn)	none
Cc1cc(C)c(-n2c(C)cc(/C=C3/NC(=O)NC3=O)c2C)c(C)c1	none
Cc1[nH]c2ccccc2c1/C=N/NC(=O)C1CC1(c1ccccc1)c1ccccc1 (stereo not drawn)	AmpC no deterg 11µM
COc1cc(C(=O)Nc2ccc3nc(SCc4ccccc4)sc3c2)cc(OC)c1OC	none (no result: AmpC no deterg)
COc1ccc(C)cc1NC(=O)C(=O)NCCc1csc2nc(-c3ccccc3F)nn12	none (no result: AmpC no deterg)
CC(NC(=O)c1cccs1)C(c1cccs1)N1CCN(Cc2ccccc2)CC1 (stereo not drawn)	none
O=C(Cc1csc(-c2ccccc2)n1)NCc1ccc(F)cc1	none
CCOc1ccc(CCNC(=O)CCS(=O)(=O)c2ccc(C)cc2)cc1OCC	Sm TGR inh 32µM
COc1cc(C(=O)Nc2c(C(=O)Nc3ccccc3F)oc3ccccc23)cc(OC)c1OC	none (no result: AmpC no deterg)
Cc1ccc(Nc2c(-c3ccc(C)o3)nc3ncccn23)cc1	Sm TGR inh 20µM
COc1ccccc1-n1cnc2cc(C(=O)NCc3ccco3)ccc21	Sm TGR inh 40µM
Cc1cc(C)c(NC(=O)Cn2c(=O)n(CC3CCCO3)c(=O)c3ccccc32)c(C)c1 (stereo not drawn)	none (no result: AmpC no deterg)
CN(C)c1ccc(CNC(=O)CCCN2C(=O)CCn3nc(-c4cccn4C)cc32)cc1	none (no result: AmpC no deterg)
CC(C)c1cnc2c(c1SCC(=O)NC(C)(C)C)c(=O)n(C)c(=O)n2C	none (no result: AmpC no deterg)
CCOC(=O)C1CCN(c2cc(=O)n(-c3ccc(OC)cc3)c(=O)[nH]2)CC1	AmpC detergent inconclusive, AmpC no deterg 3.5µM
COc1ccccc1NC(=O)/C=C\c1ccco1	Sm TGR inh 2.5µM
O=C(Cn1ncc(Cl)c(Cl)c1=O)Nc1ccc2c(c1)OCO2	Sm TGR inh 45µM
COc1ccc(C(=O)Nc2nnc(-c3ccco3)s2)cc1	none
Cc1nn(C)c(C)c1CN(C)C(=O)c1cc2nc(-c3ccco3)cc(C(F)(F)F)n2n1	AmpC detergent inconclusive, Sm TGR inh 12.6µM
CN1C(=O)/C(=C/c2cc(C(C)(C)C)c(O)c(C(C)(C)C)c2)NC1=S	Sm TGR inh 1µM
O=S(=O)(NCCC1=CCCCC1)c1cccc(S(=O)(=O)N2CCOCC2)c1	none
CCOC(=O)c1c(S(=O)(=O)N2CCCC(C(=O)NCc3ccccc3OC)C2)c(C)n(C)c1C (stereo not drawn)	none (no result: AmpC no deterg)
COc1cc2c(=O)c(S(=O)(=O)c3ccc(C)cc3)cn(Cc3cccc(C)c3)c2cc1OC	none (no result: AmpC no deterg)
CC(=O)c1ccc(NC(=O)c2nn(C)c3c2COc2ccccc2-3)cc1	none (no result: AmpC no deterg)
Cc1nn(CC(=O)NCCc2ccco2)c(=O)c2nn(-c3ccccc3)c(C)c12	Sm TGR inh 32µM
Cc1c(CC(=O)NCc2ccc(F)cc2)c(=O)oc2cc(O)c(Cl)cc12	none (no result: AmpC no deterg)
C#CCOCCOCCOCCNc1nc(N2CCN(C(=O)[C@H](CCCCN)n3cc(CCCC)nn3)CC2)nc(N2CCN(C(=O)[C@H](Cc3ccc(O)cc3)n3cc(CCO)nn3)CC2)n1	AmpC detergent inconclusive, Sm TGR inh 35µM
O=C(CCCn1c(=O)c2sccc2n(Cc2cc(=O)n3ccccc3n2)c1=O)NCc1ccco1	AmpC detergent inconclusive, AmpC no deterg 40µM
O=C(CC1SC(=O)N(c2ccccc2)C1=O)Nc1ccc(Cl)cc1 (stereo not drawn)	Sm TGR inh 4µM
Cc1ccc(NC(=O)c2ccco2)c(OCc2cc(=O)n3cc(C)sc3n2)c1	none (no result: AmpC no deterg)
CCc1ccccc1NC(=O)Cn1c(=O)ccc2cc(S(=O)(=O)N3CCCC3)ccc21	none (no result: AmpC no deterg)
Cc1ccc(-n2c(=O)c3c(c4cc(C)ccc4n3C)n(CC(=O)Nc3ccc(F)cc3)c2=O)cc1	none (no result: AmpC no deterg)
CC(=O)c1ccc(NC(=S)Nc2cccc3cnccc23)cc1	Sm TGR inh 20µM
CCCCOc1ccc(C2OC34CCCCC3C(C#N)(C#N)C2(C#N)C(=N)O4)cc1 (stereo not drawn)	AmpC detergent inconclusive, Sm TGR inh inconclusive
COc1cc(OC)cc(-c2cc3nc(C)c(CCC(=O)NCc4ccc(Cl)cc4)c(C)n3n2)c1	none (no result: AmpC no deterg)
Cc1ccc(C)c(/C(O)=C2\C(=O)C(=O)N(CCCN3CCOCC3)C2c2cccnc2)c1 (stereo not drawn)	Sm TGR inh 28.2µM
Cc1ccc(N=C2NC(=O)S/C2=C\c2ccco2)cc1	none
O=C(N/N=C/C=C/c1ccc([N+](=O)[O-])cc1)C1COc2ccccc2O1 (stereo not drawn)	AmpC detergent inconclusive
COc1cccc(N2CCN(C(=O)c3cnn(-c4ccccc4Cl)c3C3CCN(C(=O)OC(C)(C)C)CC3)CC2)c1	none (no result: AmpC no deterg)
CC(O)CNC(=O)C(=O)Nc1c2c(nn1-c1ccc(Cl)cc1)CSC2 (stereo not drawn)	none (no result: AmpC no deterg)
COc1ccc(C(=O)O)cc1NC(=S)NC(=O)CSc1ccc(Cl)cc1	Sm TGR inh inconclusive
COC(=O)COc1ccc2c(c1)O/C(=C\c1cccc([N+](=O)[O-])c1)C2=O	none
CC1CCC/C=C/C(=O)c2c(O)cc(O)cc2CC(=O)O1 (stereo not drawn)	Sm TGR inh 7.9µM
O=C(NCC1CCCCC1)C1(CC2CC(c3cccc(Br)c3)=NO2)CCNCC1 (stereo not drawn)	Sm TGR inh 44.7µM
Cc1ccc(OCc2nc(-c3ccc(C(=O)NCCc4ccc(S(N)(=O)=O)cc4)cc3)oc2C)cc1	none (no result: AmpC no deterg)
O=C(NC1CCCCC1)c1ccc(CSc2nc3ccncc3n2Cc2cccc(F)c2)cc1	none (no result: AmpC no deterg)
CC(=O)Nc1ccccc1-c1nc2ccccc2n(C(C)C(=O)c2ccc(C)c(C)c2)c1=O (stereo not drawn)	none (no result: AmpC no deterg)
CC(=O)N1CCC2(CC1)CC(=O)c1cc(OCC(=O)NCc3ccc(C)cc3)ccc1O2	none
O=C(CCCOc1ccccc1)Nc1nc2ccccc2[nH]1	none
